Most compounds without a hit are left out; they make up all but 7.3% or so of the library.
FMDV inh – antivirals against foot and mouth disease virus; FMDV antiviral cell-based qHTS; Potency, µM (highest dose often 57.9 µM), hits mostly inhibitors; 1.2% of 410,000 active; AID 1159524; calls by dose curve; tested in HEK293T cells; further: read-out not given here; nearly all actives have a fitted effect of over 45% in size
VACV mCherry inh – inhibitors of vaccinia virus infection (mCherry reporter signal) | Potency, µM (top dose mostly 36.5 µM), actives largely listed as inhibitors | AID 720579 | 0.63% of 310,000 active | Vaccinia virus mCherry reporter infection, fluorescence; calls by dose curve; tested in A549 cells; further: nearly all actives have a fitted effect of over 35% in size
HCMV antiviral – human cytomegalovirus inhibition; HFF cells, HCMV-luciferase reporter, 72 h; active compounds read low; 4.5% of 410,000 active; activity change, negative = inhibition, % at 57.5 µM; in the data active means activity change below about -60%; inconclusive means no clear call, values can overlap the other calls; inactive means above about -39%
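HFF cells seeded 16 h at 37C, treated with compounds, infected with luciferase-reporter HCMV at MOI 1 PFU/cell; luciferase read at 72 h post infection, normalized to buffer-only and Salinomycin controls.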
HCV inh – HCV inhibition | Huh7.5.1 HCVcc-Cre infection, luciferase reporter, 44 h | Potency, µM (doses to about 41.8 µM), usual class: inhibitors | 3.4% of 340,000 active | AID 651820; active means well fitted inhibition curve with a large enough effect; inconclusive means small, poorly fitted or top-dose-only effect, or another doubt; inactive means no such curve, though single readings can be large or run the other way
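Reporter virus HCVcc-Cre (~0.5 moi) infects cells exposed to compound; seeding density 1,000 cells/well with 4 h settling beforehand. Luminescence, 15 sec read, taken 44 h post-infection following a 15 min RT substrate incubation.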
VACV Venus inh – inhibitors of vaccinia virus (Venus reporter). Potency, µM (series often up to 36.5 µM), usual class: inhibitors. Vaccinia virus Venus reporter expression, fluorescence. AID 720580. 0.46% of 330,000 active; calls by dose curve; tested in A549 cells; further: nearly all actives have a fitted effect of over 30% in size
Large screens that a line does not name were inactive.

Cc1nc(Sc2ccc(Br)cc2)c(C#N)c(C)c1[N+](=O)[O-]	FMDV inh 20µM, HCMV antiviral -77.2, HCV inh inconclusive
Cc1cc(C)c2c(=O)n3c(nc2c1)C(Cc1ccccc1)NC(=O)c1cc2ccccc2cc1-3 (centres undefined)	FMDV inh inconclusive, HCMV antiviral -72 (no result: HCV inh)
O=C(N/N=C\c1cc(Cl)ccc1O)c1ccc(S(=O)(=O)N2CCCCC2)cc1	VACV mCherry inh 13µM, HCMV antiviral -103, HCV inh 3.5µM, VACV Venus inh inconclusive
CCC(=O)N1CCN(c2nc(-c3ccccc3)c3c(c2C#N)CCCC3)CC1	FMDV inh inconclusive, HCV inh 10µM
COc1ccccc1NS(=O)(=O)c1ccc(N/N=C/C=C/c2ccccc2[N+](=O)[O-])c([N+](=O)[O-])c1	none
O=C(c1ccc2c(c1)N(Cc1cccc(Cl)c1)C(=O)c1ccccc1S2(=O)=O)N1CCc2ccccc21	none (no result: HCV inh)
CC(C)(C)c1ccc(/C=C/C(=O)c2ccc(NC3=NCCCS3)cc2)cc1	HCV inh 11.2µM (no result: VACV mCherry inh, VACV Venus inh)
COc1ccccc1CCNC(=O)C(=O)NCC1OCCCN1S(=O)(=O)c1cc(C)ccc1C (centres undefined)	FMDV inh inconclusive, HCV inh inconclusive
COc1ccc(S(=O)(=O)N2CCCCC2)cc1NC(=O)Cc1sc(C)nc1-c1ccc(F)cc1	HCMV antiviral -65, HCV inh inconclusive
O=C(CCNC(=O)c1ccccc1Cl)Nc1nc(-c2ccc(F)cc2)cs1	FMDV inh inconclusive, HCMV antiviral -80
CC(C)C(c1nnnn1Cc1ccco1)N1CCN(c2nc3ccccc3s2)CC1 (centres undefined)	FMDV inh 22.4µM, HCMV antiviral inconclusive, HCV inh inconclusive
COCCn1c(C)cc(C(=O)COc2nc3ccccc3nc2C)c1C	HCMV antiviral -86, HCV inh inconclusive, VACV Venus inh inconclusive
CCN(CC)C(=O)c1sc(NC(=O)Cc2cccs2)c(C#N)c1C	none
Cc1ccc(Sc2nc(C)c([N+](=O)[O-])c(C)c2C#N)cc1	HCMV antiviral -69.7
Nc1cc2c(cc1Br)[nH]c(=O)c1ccccc12	VACV mCherry inh inconclusive, HCMV antiviral -89, HCV inh inconclusive, VACV Venus inh inconclusive
O=C(CSc1nc2cc(Cl)ccc2s1)Nc1cccc(S(=O)(=O)N2CCOCC2)c1	FMDV inh inconclusive, HCV inh inconclusive
CCSc1nc2n(n1)C(c1ccc(Cl)cc1Cl)C(C(=O)Nc1ccccc1C)=C(C)N2 (centres undefined)	VACV mCherry inh inconclusive, HCMV antiviral -90.6, VACV Venus inh inconclusive (no result: HCV inh)
c1ccn(-c2ncnc3sc4c(c23)CCCC4)c1	FMDV inh inconclusive, HCMV antiviral inconclusive (no result: VACV mCherry inh)
Cc1ccccc1-n1c(O)c(/C=C2/C(c3ccccc3)=Nc3ccccc32)c(=O)[nH]c1=O	FMDV inh 22µM, VACV mCherry inh inconclusive, HCV inh inconclusive
COc1ccc(OC)c(CCNC(=O)c2csc3c2CCCCC3)c1	HCMV antiviral -62 (no result: HCV inh)
CCOc1ccc(-c2cc(N)n(S(=O)(=O)c3ccc(OC)c(OC)c3)n2)cc1	HCMV antiviral -60, HCV inh 22µM
COc1ccc(-n2c(C(C)n3nc(C)c([N+](=O)[O-])c3C)n[nH]c2=S)cc1 (centres undefined)	none (no result: VACV mCherry inh, VACV Venus inh)
COc1ccc(-c2csc(N(C)C(=O)c3ccco3)n2)cc1	none
Cc1cc(NC(=O)CCC(=O)N(CC(=O)NCC2CCCO2)c2ccc(C)c(C)c2)no1 (centres undefined)	none
CN(C)CCCn1cnc2c(c1=N)C(c1ccccc1)c1ccc3ccccc3c1O2 (centres undefined)	FMDV inh inconclusive, VACV mCherry inh inconclusive, HCMV antiviral -98, HCV inh 8.9µM, VACV Venus inh 18µM
O=C(NC1CCSc2ccccc21)c1cc(S(=O)(=O)N2CCOCC2)ccc1Cl (centres undefined)	none
O=C(NCCN1CCC(n2c(=O)[nH]c3ccccc32)CC1)c1cccnc1Cl	none (no result: HCV inh)
CC(C)[C@@H]1NC(=O)[C@@H]2CSCCS(=O)(=O)N2C1=O	none (no result: FMDV inh, VACV mCherry inh, HCV inh, VACV Venus inh)
O=[N+]([O-])c1ccc(NC(c2ccccc2)c2ccc3cccnc3c2O)cc1 (centres undefined)	VACV mCherry inh inconclusive, HCMV antiviral -97.5, HCV inh inconclusive, VACV Venus inh inconclusive
COc1ccc(CCNC(=O)C(=O)NCC2OCCN2S(=O)(=O)c2ccc(Br)cc2)cc1OC (centres undefined)	HCV inh inconclusive
O=C(Nc1cccc(S(=O)(=O)Nc2ccc(Cl)cc2)c1)c1ccc(Cl)nc1	HCMV antiviral -94.6, HCV inh 1.58µM (no result: VACV mCherry inh, VACV Venus inh)
Cc1ccc(N2C(=O)CCC2=O)c(C)c1	none
O=C(CN1CCOCC1)Nc1nc(-c2ccccc2)cs1	none
C#CCOCCOCCOCCNc1nc(N2CCOCC2)nc(N2CCN(C(=O)CCCCCCCCCCNC(=O)[C@@H]([C@H](C)CC)n3cc(CCCCCN)nn3)CC2)n1	HCV inh inconclusive, VACV Venus inh inconclusive
O=C(COC(=O)Cc1ccccc1F)NC(=O)NC1CCCC1	none (no result: VACV mCherry inh, VACV Venus inh)

Assay outcomes as filed in PubChem.
